KKLEB tox: counter-screen for CF NF-kB inhibitors: cytotoxicity | KKLEB CF airway cells viability, ATPlite luminescence, overnight; stronger effect = lower value; cells stimulated with P. aeruginosa culture filtrate | activity change (cytotoxicity), % at 5 µM | 360,000 tested, 0.36% active;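 active means corrected activity change at or below -50% at 5 µM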
Peg3 promoter: inhibitors of Peg3 promoter; inhibition, % at 20 µM; 360,000 tested, 1.7% active; HeLa PEG-Prom luciferase reporter, luminescence, overnight;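 active means inhibition of at least 50% at 20 µM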
HSP90 inh: HSP90 refolding inhibition in rabbit reticulocyte lysate; luciferase refolding luminescence, 3 h; inhibition, % at 5.6 µM; 290,000 tested, 0.91% active; AID 1789;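 active means inhibition above the screen-wide mean plus 3 SD, computed separately per campaign, cut at about 16% in these data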;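 further: inhibitors lower the luminescence because luciferase stays unfolded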
LGR2 antag: inhibitors of bursicon-induced Drosophila LGR2 receptor cAMP signaling; HEK293 LGR2, CRE-luciferase, bursicon-stimulated, 4 h; inhibition, % at 9.99 µM; 380,000 tested, 0.35% active; AID 720647;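 active means drop in luminescence signal, shown as inhibition above about 50% in the replicate tests, limit read from the data, passing the limit was not always enough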;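 further: agonist challenge used bursicon conditioned medium at about half maximal strength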
CF NFkB block: cystic fibrosis NF-kB activation inhibition. inhibition, % at 5 µM. AID 588850. KKLEB NF-kB-GFP reporter, PAF-induced, GFP fluorescence overnight. 360,000 tested, 0.86% active;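 active means at least 50% inhibition at 5 µM, scaled per plate between neutral and stimulator controls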;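 further: PAF is a Pseudomonas aeruginosa culture filtrate used as stimulus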
Mdm2 MdmX PPI: human Mdm2/MdmX binding inhibition; SaOS-2 split-luciferase Mdm2/MdmX complementation, luminescence; 330,000 tested, 3% active; inhibition, % at 8 µM; O15151+Q00987;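 active means inhibition of at least 50% at 8 µM in the primary screen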
Target sequence (O15151 whole entry, looked up): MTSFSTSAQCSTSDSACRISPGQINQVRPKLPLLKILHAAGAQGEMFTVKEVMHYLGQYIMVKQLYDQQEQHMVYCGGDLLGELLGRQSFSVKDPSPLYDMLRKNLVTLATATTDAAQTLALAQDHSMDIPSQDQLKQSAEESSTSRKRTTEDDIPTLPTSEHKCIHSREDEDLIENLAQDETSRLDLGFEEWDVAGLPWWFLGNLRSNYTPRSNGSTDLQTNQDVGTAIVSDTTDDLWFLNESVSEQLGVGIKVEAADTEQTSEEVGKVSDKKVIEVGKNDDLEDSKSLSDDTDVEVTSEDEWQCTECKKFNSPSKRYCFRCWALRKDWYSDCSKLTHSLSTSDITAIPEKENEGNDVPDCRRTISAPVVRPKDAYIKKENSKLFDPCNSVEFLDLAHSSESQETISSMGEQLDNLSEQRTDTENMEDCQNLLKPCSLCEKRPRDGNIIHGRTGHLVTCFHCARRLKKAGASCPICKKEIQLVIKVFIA
Target sequence (Q00987 whole entry, looked up): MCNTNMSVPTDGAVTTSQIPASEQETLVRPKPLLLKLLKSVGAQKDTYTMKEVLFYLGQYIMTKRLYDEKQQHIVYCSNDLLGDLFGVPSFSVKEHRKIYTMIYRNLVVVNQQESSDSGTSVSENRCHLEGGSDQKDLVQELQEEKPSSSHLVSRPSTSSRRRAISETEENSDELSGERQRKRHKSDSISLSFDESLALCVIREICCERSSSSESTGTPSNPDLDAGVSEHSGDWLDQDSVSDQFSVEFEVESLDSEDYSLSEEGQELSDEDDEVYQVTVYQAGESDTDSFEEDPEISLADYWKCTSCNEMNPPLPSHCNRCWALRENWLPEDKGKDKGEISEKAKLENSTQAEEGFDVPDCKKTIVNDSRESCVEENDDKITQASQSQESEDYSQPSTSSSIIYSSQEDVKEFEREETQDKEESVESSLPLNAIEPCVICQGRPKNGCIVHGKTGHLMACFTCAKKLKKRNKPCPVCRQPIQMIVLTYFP
Mdm2 MdmX conf: human Mdm2/MdmX binding inhibition, confirmed. shares compounds with Mdm2 MdmX PPI. luminescent assay. inhibition, % at 8 µM. 10,000 tested, 55% active. AID 489028
Full FLuc ctr: full-length luciferase inhibition in Mdm2/MdmX counter-screen. shares compounds with Mdm2 MdmX PPI. SaOS-2 full-length luciferase counterscreen, luminescence. inhibition, % at 8 µM. 6,200 tested, 77% active;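 active means mean inhibition at 8 µM reaching about 37%, which flags the compound as non-specific, limit read from the data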;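 further: p53-null SaOS-2 cells with luciferase driven by a doxycycline-inducible promoter; compound on cells about two nights before reading with doxycycline added after day one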
CF NFkB conf: confirmation of cystic fibrosis induced NF-kB inhibitors; shares compounds with CF NFkB block; KKLEB CF airway cells, PAF-induced NF-kB-GFP fluorescence, overnight; inhibition, % at 5 µM; 1,300 tested, 64% active; AID 602472;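 further: stimulus PAF is a Pseudomonas aeruginosa filtrate and not platelet activating factor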
A number is an active result; 0 = inactive; - = not tested or not shown. Compounds with a hit are over-represented: about 3.6% of the library has one in this group of screens. Unless noted, no stated cut-off is given here; in the data, active means inhibition above about 40%; inactive means the rest.

SMILES	KKLEB tox	Peg3 promoter	HSP90 inh	LGR2 antag	CF NFkB block	Mdm2 MdmX PPI	Mdm2 MdmX conf	Full FLuc ctr	CF NFkB conf
CC(=O)N1CCN(c2ccccc2NC(=O)c2cc3ccccc3o2)CC1	0	0	0	0	0	0	-	-	-
COc1ccccc1-c1cnc2c(c1)C(=O)N([C@H](C)CO)C[C@@H](C)[C@H](CN(C)C)O2	-	-	-	0	-	-	-	-	-
COC(=O)c1ccc(NC(=O)COc2coc(CN3CCc4ccccc43)cc2=O)cc1	0	0	-	0	0	0	-	-	-
O=C(c1cc([N+](=O)[O-])ccc1N1CCOCC1)N1CCN(c2ccccc2)CC1	0	0	0	0	53	58	77	95	59
COC(=O)N1C(=O)[C@@](c2ccc(OC)cc2)(C(C)C)N1C(=O)OC	0	0	0	0	69	51	0	-	57
Cc1ccc(CSc2nccc(-c3c(C)nc4ccccn34)n2)cc1	0	0	0	0	50	66	46	53	63
CC(C)(C)OC(=O)NCCCCCNC(=O)c1nc[nH]c1C(=O)NCC(=O)OCc1ccccc1	0	74	-	85	74	66	46	50	72
C[C@H]1CN([C@@H](C)CO)C(=O)c2cc(-c3cncnc3)cnc2O[C@H]1CN(C)Cc1ccc(F)cc1	-	-	-	0	-	-	-	-	-
Cc1ccc(NC(=O)Cn2ncc(Cl)c(Cl)c2=O)cc1S(=O)(=O)N1CCCCC1	0	107	-	0	86	100	85	54	0
N=C(N)N=Nc1c(O)[nH]c2ccc(Br)cc12	0	0	0	0	0	0	-	-	-
CCOC(=O)C1=C(CC)Nc2ccccc2N=C1NC(=O)Nc1ccc(Cl)c(Cl)c1	0	0	0	0	56	94	80	39	101
Cc1nc(N)c(C#N)c(-c2cccnc2)c1-c1ccccc1	0	0	0	0	63	56	42	56	68
Cn1nc(-c2ccc(Cl)cc2)c2cc(C(=O)NCCCN3CCOCC3)sc21	0	0	0	-	0	0	-	-	-
Cn1c(=O)c2c(nc(Oc3ccc4ccccc4c3)n2C)n(C)c1=O	0	0	0	0	55	52	62	0	69
Cc1ccc(-c2csc3ncnc(SCC(N)=O)c23)cc1	0	0	0	0	0	0	-	-	-
N#Cc1ccc(-c2ccc3c(c2)[C@H]2[C@H](CCN2C(=O)c2ccccc2F)[C@@H](CO)N3)cc1	-	-	-	0	-	-	-	-	-
O=C(Nc1nc2ccccc2[nH]1)c1ccc([N+](=O)[O-])cc1	0	0	0	0	0	0	-	-	-
COc1ccc(C(=O)NC(=C(Cl)Cl)S(=O)(=O)c2ccc(C)cc2)cc1	0	0	0	0	0	-	-	-	-
CCOC(=O)Nc1ccc2c(c1)N(C(=O)CCN(CC)CC)c1ccccc1S2=O (stereo unspecified)	0	58	0	0	91	67	53	0	43
Cc1noc(C)c1NC(=O)Nc1ccc2c(c1)C(=O)N([C@H](C)CO)C[C@H](C)[C@H](CN(C)Cc1ccncc1)OCCCC[C@H](C)O2	-	-	-	0	-	-	-	-	-
COCC(=O)N1C[C@@H]2[C@H](c3ccccc31)[C@H](CO)N2C(=O)Nc1ccccc1Cl	-	-	-	0	-	-	-	-	-
C[C@@H]1CN([C@@H](C)CO)S(=O)(=O)c2ccc(C#C[C@@H](C)O)cc2O[C@@H]1CN(C)C(=O)C1CCCCC1	-	-	-	0	-	-	-	-	-
C=CCn1cnc2c(c1=O)c1nc3ccccc3nc1n2/N=C/c1cc(OC)c(OC)c(OC)c1	0	0	0	-	51	86	75	65	117
CCOc1cc(/C=C2\COc3ccccc3C2=O)cc(Br)c1OCC(=O)N(C)C	0	105	0	0	98	97	74	59	0
CC(=O)N1CC[C@@H]2[C@H]1c1cc(-c3ccccc3)ccc1N(C)[C@@H]2CO	-	-	-	0	-	-	-	-	-

Source: PubChem BioAssay
